Source: PubChem BioAssay (EPA / NIEHS)
Activity calls are given as the source filed them. The calls were made as follows: active = hit-call score of the fitted dose curve at least 0.9, where 1 is the maximum; inactive = score below 0.9.

What follows are compounds tested against Hepatocyte nuclear factor 3-beta (Homo sapiens) (UniProt Q9Y261) (assay: ATG_FoxA2_CIS: Attagene CIS-FACTORIAL HepG2 Assay for human Forkhead box A2 (FOXA2) (AID 2282942)). Details: HepG2 cis-reporter transcription factor activity, 24 h; actives raise or lower the signal.
Method: ATG_CIS is a cell-based, multiplexed-readout assay that uses HepG2, a human liver cell line, with measurements taken at 24 hours after chemical dosing in a 24-well plate.ATG_FoxA2_CIS is one of 52 assay component(s) measured or calculated from the ATG_CIS assay. It is designed to make measurements of mRNA induction, a form of inducible reporter, as detected with fluorescence intensity signals by Reverse transcription polymerase chain reaction (RT-PCR) and Capillary electrophoresis technology.Data from the assay component ATG_FoxA2_CIS was analyzed into 1 assay endpoint. This assay endpoint, ATG_FoxA2_CIS, was analyzed with bidirectional fitting relative to DMSO as the negative control and baseline of activity. Using a type of inducible reporter, measures of mRNA for gain or loss-of-signal activity can be used to understand the reporter gene at the transcription factor-level as they relate to the gene FOXA2. Furthermore, this assay endpoint can be referred to as a primary readout, because this assay has produced multiple assay endpoints where this one serves a reporter gene function. To generalize the intended target to other relatable targets, this assay endpoint is annotated to the dna binding intended target family, where the subfamily is forkhead box protein.
Human liver HepG2 cells are transiently transfected with multiple reporter transcription units (MRTUs) in 6-well plates using FuGene 6 reagent (Roche; 3 ml FuGene/1 mg DNA). The MRTU constructs are regulated by a cis-regulating element (promoter). […] A major difference between the CIS and TRANS system is that in CIS activities of endogenous TFs are measured, whereas the TRANS assay evaluates changes in activities of exogenous, chimeric NR-Gal4 proteins. […] At the end of 24 hour incubation, total RNA was isolated using TriZol reagent (Invitrogen). The isolated RNA is then reverse-transcribed using oligo(dT) primer and Mo-MLV reverse transcriptase (Invitrogen) with DNAse I (Ambion) treatment for 30 min. The one-tenth of the produced cDNA was amplified by PCR using Taq DNA polymerase (Invitrogen) and two reporter sequence-specific primers. The PCR products were fluorescently labeled by primer extension with 6-arboxyfluorescein (6-FAM) 5'-labeled reporter sequence-specific primer (2 min at 95 C, 20 s at 68 C and 10 min at 72 C) and these products were digested with 5U of HpaI (New England Biolabs) for 2h at 37 C. The fragments were purified using Qiaquick PCR columns (Qiagen), analyzed on an ABI 3130xL genetic analyzer (Applied Biosystems) with peak positions identified by using a set of X-rhodamine (ROX)-labeled MapMarker1000 molecular weight standards (BioVentures). The raw capillary electrophoresis data was processed using Attagraph software (Attagene).

Hepatocyte nuclear factor 3-beta (Homo sapiens), sequence (Q9Y261 whole entry, looked up): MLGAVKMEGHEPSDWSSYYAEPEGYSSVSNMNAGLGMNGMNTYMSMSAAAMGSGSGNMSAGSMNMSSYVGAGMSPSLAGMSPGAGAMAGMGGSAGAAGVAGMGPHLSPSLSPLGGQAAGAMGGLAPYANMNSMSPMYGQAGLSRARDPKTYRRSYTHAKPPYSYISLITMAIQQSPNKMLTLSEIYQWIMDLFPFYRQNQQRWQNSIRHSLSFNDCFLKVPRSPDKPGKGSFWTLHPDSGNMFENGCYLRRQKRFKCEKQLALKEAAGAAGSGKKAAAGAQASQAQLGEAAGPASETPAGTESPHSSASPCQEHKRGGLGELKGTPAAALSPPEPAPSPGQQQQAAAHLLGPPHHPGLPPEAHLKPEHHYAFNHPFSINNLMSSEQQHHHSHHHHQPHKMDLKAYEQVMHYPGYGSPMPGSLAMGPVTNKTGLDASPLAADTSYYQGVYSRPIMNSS

Row | SMILES | outcome
1 | CC1=NN(c2ccc(S(=O)(=O)O)cc2)C(=O)C1 | inactive
2 | Nc1ccc2c(O)cc(S(=O)(=O)O)cc2c1 | inactive
3 | O=C1OC(=O)c2c(Br)c(Br)c(Br)c(Br)c21 | inactive
4 | CC1(C)CCC[C@]2(C)[C@H]3CCO[C@]3(C)CC[C@@H]12 | inactive
5 | N#Cc1cscn1 | inactive
6 | COc1ccc(CCN2CCC(Nc3nc4ccccc4n3Cc3ccc(F)cc3)CC2)cc1 | inactive
7 | CCOCCOCCOCC | inactive
8 | CCCCOC(=O)CCCCCCCC(=O)OCCCC | inactive
9 | c1ccc(CN(Cc2ccccc2)Cc2ccccc2)cc1 | inactive
10 | CCCC(=O)OC(C)(C)Cc1ccccc1 | inactive
11 | CCOc1ccc(NC(=O)CC(C)O)cc1 (stereo not given) | inactive
12 | C[C@H](CCC(=O)NCC(=O)O)[C@H]1CC[C@H]2[C@@H]3[C@H](O)C[C@@H]4C[C@H](O)CC[C@]4(C)[C@H]3C[C@H](O)[C@]12C | inactive
13 | CC(=O)O[C@H]1C[C@@H]2CC[C@@]1(C)C2(C)C | inactive
14 | CC/C=C\CCOC(=O)CC | inactive
15 | COCCc1ccc(OCC(O)CNC(C)C)cc1 (stereo not given) | inactive
16 | CN(C)CCOC(C)(c1ccccc1)c1ccccn1 (stereo not given) | inactive
17 | CC(C)=CCCC(C)CCOC=O (stereo not given) | inactive
18 | Nc1ccc(N)c2c1C(=O)c1ccccc1C2=O | inactive
19 | CN(C)CCOc1ccc(/C(=C(/CCCl)c2ccccc2)c2ccccc2)cc1 | inactive
20 | CC(C)(C)c1ccc(C(=O)O)cc1 | inactive

Row | SMILES | outcome
21 | COc1ccccc1[N+](=O)[O-] | inactive
22 | CCCCCCCCCCCCS(=O)(=O)Cl | inactive
23 | CCc1cc(C(C)(C)C)c(O)c(C(C)(C)C)c1 | inactive
24 | O=C(O)CCCCCCCCC(=O)O | inactive
25 | CC1(C)C(=O)N(Cl)C(=O)N1Br | inactive
26 | Nc1ccc(NCCO)c([N+](=O)[O-])c1 | inactive
27 | CCNCCO | inactive
28 | Cc1c(Cl)cccc1[N+](=O)[O-] | inactive
29 | C=Cc1ccc(C)cc1 | inactive
30 | ClC(c1ccccc1)(c1ccccc1)c1ccccc1 | inactive
31 | CC(=O)OCCCc1ccccc1 | inactive
32 | OCCOCCN1CCN(C2=Nc3ccccc3Sc3ccccc32)CC1 | inactive
33 | CCCCN(CCCC)C(=O)N(CCCC)CCCC | inactive
34 | Cc1cc(=O)oc2cc(N(C)C)ccc12 | inactive
35 | CCCCCCCCCC(C)C=O (stereo not given) | inactive
36 | COC(=O)Nc1ccc(Cl)c(Cl)c1 | inactive
37 | CC(C)=CCCC(C)CC(=O)O (stereo not given) | inactive
38 | O=C(O)CCCCCCCCCCCC(=O)O | inactive
39 | C[C@H]1C[C@@H](O)CC(C)(C)C1 | inactive
40 | CC=Cc1ccc(OCC)c(O)c1 | inactive
